FBPA Giardia inh – Giardia lamblia aldolase inhibition; 290,000 compounds, 0.71% hits; Potency, µM (series often up to 59.6 µM), for inactives: at the top dose activity, negative = inhibition, usual class: inhibitors; A8B2U2; AID 2451; purified Giardia FBPA; also: potency is read from the fitted curve at half-maximal effect; % is scaled to controls: 0 for no effect and ±100 for the full control effect; nearly all actives have a fitted effect of over 55% in size
Target sequence (A8B2U2 whole entry, looked up): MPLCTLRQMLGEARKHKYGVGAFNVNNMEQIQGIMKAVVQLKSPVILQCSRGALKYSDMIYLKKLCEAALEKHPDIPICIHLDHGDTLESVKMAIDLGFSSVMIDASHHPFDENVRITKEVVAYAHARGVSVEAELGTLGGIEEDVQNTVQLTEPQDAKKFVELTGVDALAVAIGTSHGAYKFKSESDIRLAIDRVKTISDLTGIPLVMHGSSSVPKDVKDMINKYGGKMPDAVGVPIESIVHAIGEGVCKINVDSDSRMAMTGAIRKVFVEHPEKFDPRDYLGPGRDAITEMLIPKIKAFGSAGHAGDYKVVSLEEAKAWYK
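Giardia FBPA (40 nM reagent) was preincubated 10 min at RT with compound (up to 57.5 uM final), then substrate plus GAPDH/TPI/NAD/arsenate coupling system with diaphorase/resazurin was added; resorufin fluorescence (525/598 nm) was read after 20 min.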
Cycloheximide cs – counter-screen for Shiga toxin inhibitors: cycloheximide protein synthesis inhibition | max response, % | cell reporter, cycloheximide protein synthesis inhibition counterscreen | 300,000 compounds, 12% hits; in the data active = max response mostly above about 13%, no sharp cut-off; inactive = mostly below about 14%; also: read at 38.3 µM for the half of the compounds with a filed dose; 0% is about no effect
LmPK inh – blocks Leishmania mexicana pyruvate kinase activity; Q27686; AID 1721; 290,000 compounds, 0.37% hits; purified LmPK, Kinase-Glo ATP luminescence, 1 h; Potency, µM (titrated, usually from 57.5 µM), for the others: at the top dose activity change, negative = inhibition, usual class: inhibitors; also: potency is read from the fitted curve at half-maximal effect; % is scaled to controls: 0 for no effect and ±100 for the full control effect
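0.1 nM LmPK, 0.5 mM PEP, 0.1 mM ADP; 50 mM imidazole pH 7.2, 7 mM MgCl2, 50 mM KCl; 1 h RT. Kinase-Glo luminescence readout, normalized to no-enzyme (full inhibition) and uninhibited wells.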
Shiga toxin inh – inhibitors of Shiga toxin in Vero cells | Vero cells, Shiga toxin protein synthesis inhibition reporter | inhibition, % at 38.7 µM | 290,000 compounds, 9.2% hits | AID 2315; in the data active = inhibition mostly above about 28%, no sharp cut-off; inactive = mostly below about 43%; also: 0% is about no effect
Tb PYK inh – T. brucei pyruvate kinase inhibition; 410,000 compounds, 0.12% hits; Q57TT1; TbPYK enzyme, Kinase-Glo Plus ATP luminescence, 45 min; Potency, µM (series often up to 76.8 µM), for inactives: at the top dose activity, negative = inhibition, most hits filed as inhibitors; also: potency is read from the fitted curve at half-maximal effect; % is scaled to controls: 0 for no effect and ±100 for the full control effect; nearly all actives have a fitted effect of over 50% in size
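Assay buffer: 50 mM TEA pH 7.2, 100 mM KCl, 10 mM MgCl2, 0.05% BSA, 0.01% Tween-20. Pyruvate kinase from T. brucei plus substrate met compound, then ADP (130 uM final). Luminescence was read post 45 min RT.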
RE007 growth inh – less growth of the S. pombe RE007 Vpr strain; S. pombe RE007 Vpr strain, BacTiter-Glo ATP luminescence, 24 h; AID 651644; Potency, µM (highest dose often 92.2 µM), for inactives: at the top dose activity change, negative = less growth, usual class: inhibitors; 360,000 compounds, 0.21% hits; active = well fitted falling curve with a large enough effect; inconclusive = small, poorly fitted or top-dose-only effect; inactive = no such curve, though single readings can be large or run the other way; also: potency is read from the fitted curve at half-maximal effect; % is scaled to controls: 0 for no effect and ±100 for the full control effect; nearly all actives have a fitted effect of over 50% in size
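Fission yeast RE007 carrying one integrated HIV-1 vpr copy, seeded at OD 0.01 in PMG+AL medium with 23 nL pinned compound. Grown 24 h at 30 degrees; viability read by BacTiter-Glo luminescence after 5 min.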
* hit, by the source's call; ? = inconclusive; nt = no result given; + = active, no number. This excerpt belongs to a sample that is enriched for hits. Unless noted, calls follow the shape of the dose curve; as a rule, active = well fitted curve in the direction sought with a large enough effect; inconclusive = small, poorly fitted or top-dose-only effect, or another doubt; inactive = no such curve, though single readings can be large; an effect the other way counts as inactive or inconclusive.

SMILES | FBPA Giardia inh | Cycloheximide cs | LmPK inh | Shiga toxin inh | Tb PYK inh | RE007 growth inh
CCc1ccc(C(=O)N/N=C(\C)c2ccncc2)s1 | nt | 37.1* | -1.5% | 70.3* | -15.8% | -15.4%
CCOc1ccccc1CNC(=O)c1cc2c(=O)n(Cc3ccco3)ccc2nc1C | nt | nt | nt | nt | -14.3% | nt
O=C(Cc1ccccc1)Nc1ccc(NC(=O)c2cccs2)cc1 | 3.7% | 15.1 | 4.0% | 25.3 | -1.3% | 12.1%
COc1ccc(C2C=C(c3ccccc3)Nc3nc(NC(=O)c4cccc([N+](=O)[O-])c4)nn32)cc1 (stereo unspecified) | nt | nt | nt | nt | -21.4% | nt
COc1ccc(CNC(=O)c2cnc3sc(N4CCC(C)CC4)nn3c2=O)c(OC)c1 | nt | nt | nt | nt | 0.0% | nt
COc1ccc(C2C=C3CN(C(=O)OC(C)(C)C)S(=O)(=O)C3CC2OC(=O)c2cccc(C)c2)cc1 (stereo unspecified) | 0.7% | 5.0 | nt | 16.1 | nt | nt
O=C(CSCc1ccccc1Cl)NCCSc1ccccn1 | 6.8% | 21.0* | 1.0% | 69.5 | -6.2% | 15.2%
CC(=O)N1CCN(c2ccc(Oc3ncnc4sccc34)cc2)CC1 | -2.1% | -3.9 | 0.8% | -20.7 | -3.5% | 19.9%
COc1ccc(NC(=O)c2sccc2C)cn1 | -8.5% | 42.7* | -6.9% | 88.8* | -8.2% | -22.6%
O=C1CN(CC(=O)N2CCOCC2)c2ccccc2O1 | ? | 34.1* | 2.7% | 98.1* | nt | nt
O=c1c2cc(Br)ccc2[nH]c(=S)n1Cc1ccccn1 | -11.7% | 23.9* | -4.2% | 10.7 | -9.5% | -6.0%
Cc1ccc(CSc2nc(-c3ccccc3C)nc3c2Cc2c(CO)cnc(C)c2O3)cc1 | nt | nt | nt | nt | -3.3% | nt
Cc1ccc(C(C)C)c(OC(C)C(=O)NCC2(N(C)C)CCCCC2)c1 (stereo unspecified) | nt | nt | nt | nt | 1.9% | nt
O=C(O)c1cccc(Nc2c([N+](=O)[O-])c(=O)oc3ccccc23)c1 | ? | 73.4* | 2.6% | 124.9* | 12.1% | 1.7%
COc1cc2[nH]c(=O)n(CCCC(=O)NCc3ccccc3Cl)c(=O)c2cc1OC | nt | nt | nt | nt | -6.2% | nt
COc1ccc(OCc2cc(C(=O)NCc3cccc(C)n3)no2)c(Cl)c1 | nt | 60.7* | -5.8% | 137.9* | 0.7% | -14.6%
CC(C)(C)c1ccc2c(S(=O)(=O)O)c(C(C)(C)C)ccc2c1 | nt | nt | nt | nt | -5.4% | nt
O=c1[nH]c(=S)[nH]c(O)c1N=Nc1ccc2c(c1)OCO2 | -5.7% | 23.5* | ? | 46.1* | -16.4% | -1.6%
COc1ccc2oc(C(=O)NC(C)(C)C)c(C)c2c1 | 7.7% | 49.3* | 0.4% | 95.8* | 7.7% | -6.8%
CCOC(=O)/C(=N/Nc1ccc(OC)cc1)Sc1nnc(CCc2ccccc2)n1-c1ccccc1 | ? | 30.9* | -3.3% | -23.1 | -14.1% | -3.7%
CSc1nc2ccc(NC(=O)c3ccc(=O)[nH]c3)cc2s1 | 11.0% | 8.6 | -3.2% | -5.9 | 2.3% | -8.0%
COc1ccc2nc(NNC(=O)C3COc4ccccc4O3)sc2c1 (stereo unspecified) | 12.9% | 13.5* | 3.8% | 55.0* | -14.8% | 15.5%
CCCc1nnc(-c2ccc(OC)cc2)o1 | 1.4% | 34.2* | -0.7% | + | 0.6% | 5.7%
CCN(Cc1ccccc1)S(=O)(=O)c1ccc(C(=O)N(CCCN(C)C)c2nc3cc4c(cc3s2)OCCO4)cc1 | nt | nt | nt | nt | -3.2% | 30.3%
Cn1c(C(=O)NCC2CCCO2)cc2c(=O)[nH]c3ccccc3c21 (stereo unspecified) | -0.3% | 4.6 | -3.8% | 9.4 | -0.5% | -2.5%
COc1cccc(OCc2cc(C(=O)N(C)Cc3nc(C)cs3)no2)c1 | nt | 55.6* | -5.8% | 107.6* | -0.2% | 10.3%
Cc1c(C(=O)OCC(=O)N2CCCC2)cccc1[N+](=O)[O-] | 5.9% | 13.3 | 1.6% | 41.5 | 10.0% | 27.6%
Cc1cc(OCc2cc(C(=O)N(C)C3CCOC3)no2)cc(C)c1Cl (stereo unspecified) | nt | 48.9* | 6.2% | 77.6* | 3.6% | 36.4%
